# PubChem BioAssay AID652126 (The Scripps Research Institute Molecular Screening Center, 2013)
# About 3,700 (1%) of roughly 370,000 compounds were called active.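 How the source made its calls: active means activation above the mean over all tested compounds plus 3 SD (cut at about 0.9% in these data); inactive means the rest.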 The entries come from a sample that favours actives as a whole.
# Test system: Nuclear hormone receptor DAF-12 (Strongyloides stercoralis)
# Assay: S. stercoralis DAF-12 nuclear receptor activators, primary screen, cell-based, luminescence, HEK293, GRIP1 co-expression, lit1-tk-luc (AID 652126);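 further: 0% = DMSO-only wells and 100% = 3 µM delta7-dafachronic acid wells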
# Settings: HEK293 ssDAF-12/GRIP1 lit1-tk-luc reporter, at 6.8 µM, stronger effect = higher value, % of 3 µM dafachronic acid response
row,Compound,activation
1,Nc1nc2c(Br)ccc(Br)c2cc1C(=O)NCCc1ccccc1,-1.14% (inactive)
2,COc1cccc(-c2nc3cc(C)ccc3o2)c1,2.34% (active)
3,CCOC(=O)[C@]12CCCC=C1N(Cc1ccc(OC)cc1)C(=O)[C@@H]2CC(=O)NCc1cccs1,-1.35% (inactive)
4,Cc1nc2ccc(NC(=O)C3CCCCC3)cc2s1,-1.51% (inactive)
5,CCCCOCCCNC(=O)C[C@H]1C[C@@]2(C(=O)OC)C(=C[C@H](COCc3ccccc3)O[C@@H]2C)N(Cc2cccc3ccccc23)C1=O,-1.25% (inactive)
6,c1coc(CCNc2ncnc3ccc(-c4ccc5c(c4)OCO5)cc23)c1,-0.09% (inactive)
7,O=C1NC(Nc2nc3ccccc3s2)(C(F)(F)F)C(=O)N1C1CCCCC1 (stereo unspecified),-1.03% (inactive)
8,Cc1ccc(C(=O)N/N=C/c2sc(=O)n(Cc3cccc(C(=O)O)c3)c2Cl)cc1,0.05% (inactive)
9,NC(c1csc(NC(=O)Nc2cccc(C(F)(F)F)c2)n1)C1CCCCC1 (stereo unspecified),-0.46% (inactive)
10,Nn1c(SCC(=O)Nc2cccc3ccccc23)nnc1-c1cc(-c2ccc(F)cc2)n[nH]1,-1.45% (inactive)
11,CNc1ccc([N+](=O)[O-])cc1C(=O)O,-1.81% (inactive)
12,O=C(CN1C(=O)CCS(=O)(=O)c2ccccc21)NCc1ccc(F)cc1,-1.14% (inactive)
13,COC(=O)c1sccc1NC(=O)c1ccc(Cl)cc1,0.94% (active)
14,Cc1cc(S(=O)(=O)NCc2ccccn2)c(Cl)cc1Cl,-1.84% (inactive)
15,CCCCCCN1CCS(=O)(=O)N(Cc2ccc(C(F)(F)F)cc2)C(C(=O)OC)C1 (stereo unspecified),-0.61% (inactive)
16,COc1cccc(CNC(=O)C2CCCN(c3nc4ccccc4o3)C2)c1OC (stereo unspecified),1.04% (active)
17,C[C@@H](NC(=O)c1ccccc1OCC(=O)Nc1ccc(I)cc1)C(=O)N(C)Cc1ccccc1,-1.27% (inactive)
18,COc1ccccc1OCc1nnc(SCC(N)=O)n1-c1ccccc1,-1.54% (inactive)
19,O=C(OC12CCCN(C1)/C(=C/c1ccccc1)C2)c1ccco1 (stereo unspecified),-0.69% (inactive)
20,COC(=O)[C@]12C[C@H](CC(=O)NCCc3ccccc3OC)C(=O)N(Cc3ccco3)C1=C[C@H](C(C)C)O[C@@H]2C1CC1,-1.3% (inactive)
21,COc1ccc(Cn2cc(CN3[C@@H](CC(C)C)COc4cc(Br)ccc4S3(=O)=O)nn2)cc1,-0.66% (inactive)
22,O=C(Nc1ccc2ccccc2c1)Nc1ccc2snnc2c1,-0.89% (inactive)
23,CC(C)(C)OC(=O)NCc1cc(F)ccc1/C=C/S(=O)(=O)NCCc1ccccc1,-1.87% (inactive)
24,COc1ccc(-c2cc(-c3nnc(SCc4ccc([N+](=O)[O-])cc4)n3N)[nH]n2)cc1,-0.73% (inactive)
25,Nn1c(SCC(=O)Nc2nccs2)nnc1-c1ccco1,0.9% (active)
26,COc1ccccc1OCc1nc2ccccc2s1,2.57% (active)
